# AmpC inh no detg: AmpC beta-lactamase inhibition without detergent; P00811; AmpC nitrocefin hydrolysis, absorbance 480 nm, 0.0001% Triton; Potency, µM (titrated, usually from 57.1 µM), most hits filed as inhibitors; 0.52% of 330,000 active; AID 485341; further: nearly all actives have a fitted effect of over 20% in size
#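 20 mM phosphate pH 7.0 + 0.01% (detergent screen) or 0.0001% Triton X-100; 5.3 nM AmpC reagent; cpd preinc 15 min RT; nitrocefin (800 uM stock) to start; A480 q20 s × 4 min; Activity was normalised to no-enzyme and no-compound control wells.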
# SARS PLpro yeast: inhibitors of SARS-CoV papain-like protease in yeast; Potency, µM (series often up to 32.9 µM), usual class: activators; S. cerevisiae expressing SARS-CoV PLpro, growth rescue; AID 485353; 0.19% of 330,000 active; calls by dose curve; further: nearly all actives have a fitted effect of over 55% in size
# Giardia FBPA inh-1: inhibitors of Giardia lamblia fructose-1,6-bisphosphate aldolase. 0.71% of 290,000 active. Potency, µM (doses to about 59.6 µM), actives largely listed as inhibitors. A8B2U2. purified Giardia FBPA. AID 2451; further: nearly all actives have a fitted effect of over 55% in size
# Target sequence (A8B2U2 whole entry, looked up): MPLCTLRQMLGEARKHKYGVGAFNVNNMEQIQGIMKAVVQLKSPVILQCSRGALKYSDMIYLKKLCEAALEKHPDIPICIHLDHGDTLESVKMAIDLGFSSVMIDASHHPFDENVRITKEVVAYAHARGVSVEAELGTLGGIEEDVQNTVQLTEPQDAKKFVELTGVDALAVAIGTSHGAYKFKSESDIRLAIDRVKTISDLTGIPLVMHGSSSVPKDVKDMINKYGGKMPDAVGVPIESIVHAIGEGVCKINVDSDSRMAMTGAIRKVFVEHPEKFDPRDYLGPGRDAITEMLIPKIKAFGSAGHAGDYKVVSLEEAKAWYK
#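 Giardia FBPA (40 nM reagent) was preincubated 10 min at RT with compound (up to 57.5 uM final), then substrate plus GAPDH/TPI/NAD/arsenate coupling system with diaphorase/resazurin was added; resorufin fluorescence (525/598 nm) was read after 20 min.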
# AmpC inh detg: AmpC beta-lactamase inhibition with detergent present. Potency, µM (highest dose often 114 µM), actives largely listed as inhibitors. 0.041% of 370,000 active. AID 485294. AmpC hydrolysis of nitrocefin, absorbance 480 nm, 0.01% Triton. P00811; further: nearly all actives have a fitted effect of over 25% in size
#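 AmpC (5.3 nM in the dispensed reagent) in 20 mM phosphate pH 7.0 with 0.01% (detergent screen) or 0.0001% Triton X-100 was preincubated with compounds for 15 min at room temperature. Nitrocefin was then added from an 800 uM solution, and hydrolysis was followed at 480 nm.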
# Giardia growth: Giardia lamblia growth inhibition; Giardia lamblia trophozoite growth inhibition; shares compounds with Giardia FBPA inh-1; 5% of 1,500 active; Potency, µM (top dose mostly 57.5 µM), usual class: inhibitors;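 further: trophozoites exposed to compound for 48 h at 37 °C; nearly all actives have a fitted effect of over 70% in size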
# Mammalian tox: toxic to mammalian cells in Giardia aldolase counter-screen; shares compounds with Giardia FBPA inh-1; mammalian cell viability counter-screen, qHTS; Potency, µM (series often up to 57.5 µM), hits mostly inhibitors; 4% of 1,500 active; AID 2786;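 further: Chinese hamster ovary cells used as mammalian cytotoxicity surrogate; viability measured as cellular ATP by luminescence; compound exposure lasted 48 h before reading; nearly all actives have a fitted effect of over 60% in size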
# Giardia FBPA inh-2: confirmation of Giardia fructose-bisphosphate aldolase inhibitors; Potency, µM (series often up to 57.5 µM), most hits filed as inhibitors; shares compounds with Giardia FBPA inh-1; AID 2787; purified Giardia aldolase enzyme activity, qHTS; 5% of 1,500 active; further: nearly all actives have a fitted effect of over 45% in size
# Rabbit FBPA inh: rabbit FBP aldolase inhibition by Giardia aldolase hits; Rabbit muscle FBPA enzyme inhibition, selectivity counter-screen; shares compounds with Giardia FBPA inh-1; Potency, µM (titrated, usually from 57.5 µM), actives largely listed as inhibitors; 4% of 1,500 active; further: nearly all actives have a fitted effect of over 60% in size
# GAPDH counter: counter-screen for Giardia aldolase inhibitors: GAPDH coupling enzyme. shares compounds with Giardia FBPA inh-1. GAPDH coupling enzyme counterscreen, biochemical, qHTS. Potency, µM (titrated, usually from 57.5 µM), actives largely listed as inhibitors. 6% of 1,500 active; further: nearly all actives have a fitted effect of over 55% in size
# Hits are given with their value; 0 = inactive; ? = inconclusive; - = not tested or not shown; [ ] = dose if it differs, or a comment. An excerpt weighted towards active compounds, which were near 1.1% of everything screened. Unless noted, the call rests on the fitted dose curve; in most records, active means well fitted curve in the direction sought with a large enough effect; inconclusive means small, poorly fitted or top-dose-only effect, or another doubt; inactive means no such curve, though single readings can be large; an effect the other way counts as inactive or inconclusive.
SMILES,AmpC inh no detg,SARS PLpro yeast,Giardia FBPA inh-1,AmpC inh detg,Giardia growth,Mammalian tox,Giardia FBPA inh-2,Rabbit FBPA inh,GAPDH counter
S=C(NCc1ccccc1)Nc1nccs1,0,0,12.6µM,?,0,0,0,0,0
O=C(O)CCCCCn1c(SCC(=O)c2ccc(O)c(O)c2)nc2ccsc2c1=O,0,0,3.97µM,0,0[10.4 µM],0,0,0,0
O=C1CSC(=S)N1,0,0,7.9µM,?,0,0,0,0,0
NNc1nc2c(-c3ccc(Cl)cc3)nnn2c2ccccc12,0,0,14.1µM,?,?,?,0,0,0
NS(=O)(=O)c1ccc(CCNCC#Cc2ccccc2)cc1,0,0,22µM,0,0,0,0,0,0
CN(CCc1ccccn1)S(=O)(=O)c1ccccc1F,0,0,0,?,-,-,-,-,-
c1cncc(-c2ccc3ncnc(NCc4cccs4)c3c2)c1,0,0,-,0,-,-,-,-,-
CCOc1ccccc1CNS(=O)(=O)c1ccc2c(c1)CCCN2C(C)=O,-,-,-,0,-,-,-,-,-
COc1ccc(-c2csc(N(CCCN(C)C)C(=O)c3ccccc3F)n2)cc1,0,0,28µM,?,0,0,0,0,0
COc1ccc(NC(=S)NC(=O)c2cccnc2)cc1,0,0,7.9µM,0,22µM,0,0,0,0
O=C(NC(=S)Nc1cccnc1Cl)c1ccc(Cl)cc1,0,0,13µM,0,0,0,0,0,0
N#Cc1ccccc1-c1ccc2ncnc(NCc3cccs3)c2c1,-,-,0,-,-,-,-,-,-
CCNC(=S)Nc1ccc(Cl)cc1,0,0,0,0,-,-,-,-,-
CC1CCN(C(c2ccccc2)c2sc3nc(-c4ccco4)nn3c2O)CC1 (configuration not stated),-,-,-,0,-,-,-,-,-
COc1ccc(C(=O)c2oc3ccccc3c2NC(=O)c2nc(SC)ncc2Cl)cc1Cl,-,-,-,0,-,-,-,-,-
CC[C@]1(C(=O)OC)[C@H]2C(=O)N(C)C(=O)[C@H]2[C@H]2CN(C)C(=NC)N21,0,0,-,-,-,-,-,-,-
O=C(NC(=S)Nc1cccnc1)c1ccccc1,0,0,13µM,0,0,0,0,0,0
CCC(CC)c1nn2c(N)c(/C=C3\C=Nc4ccccc43)c(=O)nc2s1,0,0,0,0,-,-,-,-,-
Cc1n[nH]c(=S)c2nn(-c3ccccc3)c(C)c12,0,0,0,?,-,-,-,-,-
N#C/C(=C(/O)CCl)c1nc2c(s1)CCc1ccccc1-2,0,0,14µM,0,?,0,?,?,0
COc1cc(C(=O)NC(=S)Nc2ccc([N+](=O)[O-])cc2)cc(OC)c1OC,0,0,12.6µM,0,0,0,0,0,0
O=C(Nc1cccnc1Cl)c1ccc(Cl)cc1,0,0,0,0,-,-,-,-,-
CCCCCCCC(=O)N/N=C(\C)c1ccc(N)cc1,0,0,0,0,-,-,-,-,-
O=C(NC(=S)N1CCN(C/C=C/c2ccccc2)CC1)c1cccnc1,0,0,11µM,0,0,0,0,0,0
CCCC[C@H]1CCCO[C@@](C(=O)NCc2cc(C)n(C)n2)(C(F)(F)F)C1,-,-,0,-,-,-,-,-,-
COc1ccccc1-c1nc(C(=O)NCC2CCCO2)cc2c1[nH]c1ccccc12 (configuration not stated),0,0,0,0,-,-,-,-,-
Cc1nn(C)c(C(=O)NC(=S)Nc2ccc([N+](=O)[O-])cc2)c1Cl,0,0,12.6µM,0,0[10.4 µM],0,0,0,0
CCN(CC(=O)Nc1cccc(OC)c1)C(=O)C1CCN(C(=O)Nc2ccccc2)CC1,0,0,0,0,-,-,-,-,-
COc1ccc2c(c1OC)C(=O)N(c1nc(SC)n[nH]1)C2=O,0,0,16µM,?,0,0,0,0,0
CCCCN(CC)C(=O)CSc1nc2n[nH]c(C)c2c(=N)n1-c1cccc(Cl)c1,-,-,-,0,-,-,-,-,-
